In PubChem BioAssay (NCI):
The panel holds about 79,000 compounds, 15% with a hit somewhere; the sample as a whole holds those more often. The source made the active and inactive calls. No stated cut-off is given here; in the data, active means growth inhibition above about 70%; inactive means the rest.

Key:
[1] = NCI Yeast Anticancer Drug Screen. Data for the mec2-1 strain (AID 157); settings: S. cerevisiae mec2-1 strain, hits give high values
Outline: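 mec2-1 yeast strain, carrying an alteration in DNA damage repair or cell cycle control, was exposed to compounds; growth inhibition was measured relative to vehicle-treated controls.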

[2] = NCI Yeast Anticancer Drug Screen. Data for the rad14 strain (AID 159);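 further: 0% = growth of vehicle-treated control cultures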; settings: S. cerevisiae rad14 strain growth inhibition, hits give high values
Outline: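 Inhibition of growth is reported for a repair-deficient yeast mutant following compound treatment, calculated relative to cultures that received vehicle.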

[3] = NCI Yeast Anticancer Drug Screen. Data for the CLN2oe strain (AID 163);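 further: 0% = growth of vehicle-only control cultures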; settings: S. cerevisiae CLN2oe strain, hits give high values
Outline: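 Yeast cells carrying a defined cell-cycle control alteration were exposed to test compounds. Growth inhibition was scored against vehicle-treated control cultures.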

[4] = NCI Yeast Anticancer Drug Screen. Data for the cln2 rad14 strain (AID 165);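 further: 0% = growth equal to vehicle treated cultures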; settings: S. cerevisiae cln2 rad14 strain, hits give high values
Outline: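 Yeast carrying cln2 and rad14 alterations (cell cycle control and DNA damage repair) were exposed to compounds. Growth inhibition was measured against vehicle-treated controls.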

[5] = NCI Yeast Anticancer Drug Screen. Data for the bub3 strain (AID 167); settings: S. cerevisiae bub3 mutant strain, hits give high values
Outline: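 Mutant yeast screening strain plus compound; vehicle-treated cultures serve as the 0% inhibition reference.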

[6] = NCI Yeast Anticancer Drug Screen. Data for the wt2 strain (AID 169); settings: S. cerevisiae wt2 strain growth inhibition, hits give high values
Outline: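 Yeast cells were exposed to test compounds, and growth inhibition was measured relative to vehicle-treated controls.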

[7] = NCI Yeast Anticancer Drug Screen. Data for the mlh1 strain (AID 171);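 further: 0% = growth of vehicle-treated control cultures of the same strain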; settings: S. cerevisiae mlh1 strain growth inhibition, hits give high values
Outline: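 Yeast carrying a defined genetic alteration in DNA damage repair or cell cycle control were exposed to test compounds. Growth inhibition was measured relative to vehicle-treated controls.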

[8] = NCI Yeast Anticancer Drug Screen. Data for the sgs1 strain (AID 173);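 further: 0% = growth of vehicle-only control cultures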; settings: S. cerevisiae sgs1 mutant, hits give high values
Outline: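 Yeast mutant strains carrying defined defects in DNA damage repair or cell cycle control were exposed to test compounds. Growth inhibition was scored against vehicle-treated controls.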

[9] = NCI Yeast Anticancer Drug Screen. Data for the mlh1 rad18 strain (AID 175); settings: S. cerevisiae mlh1 rad18 strain growth inhibition, hits give high values
Outline: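 Growth inhibition of the yeast strain was measured after compound exposure and expressed relative to vehicle-treated controls. The strain carries defined defects in DNA damage repair.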

[10] = NCI Yeast Anticancer Drug Screen. Data for the rad18 strain (AID 177); settings: S. cerevisiae rad18 mutant growth inhibition, hits give high values
Outline: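 Yeast carrying a defined DNA damage repair alteration were exposed to compounds. Growth inhibition was expressed relative to vehicle-treated controls.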

[11] = NCI Yeast Anticancer Drug Screen. Data for the rad52 strain (AID 147);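 further: 0% = growth of vehicle-treated control cultures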; settings: S. cerevisiae rad52 mutant growth inhibition, hits give high values
Outline: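 Yeast strain carrying a DNA damage repair alteration was exposed to test compounds. Growth inhibition was measured relative to vehicle-treated controls.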

[12] = NCI Yeast Anticancer Drug Screen. Data for the wt1 strain (AID 149);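 further: 0% = growth of vehicle-treated wt1 cultures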; settings: S. cerevisiae wt1 strain (SPY 50644) growth inhibition, hits give high values
Outline: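 Each compound is tested on wt1 yeast and the loss of growth versus vehicle gives the inhibition value.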

[13] = NCI Yeast Anticancer Drug Screen. Data for the rad50EPP+ strain (AID 151);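 further: 0% = growth of vehicle-treated control cultures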; settings: S. cerevisiae rad50 mutant strain, hits give high values
Outline: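 Yeast strain carrying rad50 alteration (rad50EPP+) exposed to compounds; growth inhibition measured relative to vehicle-treated controls.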

[14] = NCI Yeast Anticancer Drug Screen. Data for the mgt1 strain (AID 153); settings: S. cerevisiae mgt1 mutant growth inhibition, hits give high values
Outline: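 Yeast mgt1 strain (DNA repair/cell-cycle alteration panel) exposed to compounds; growth inhibition measured relative to vehicle-treated controls.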

[15] = NCI Yeast Anticancer Drug Screen. Data for the rad50 strain (AID 155);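 further: 0% = growth of vehicle-only cultures of the same strain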; settings: S. cerevisiae rad50 strain growth inhibition, hits give high values
Outline: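 Vehicle-treated cultures provide the reference for the growth inhibition reported for compound-exposed, repair-deficient yeast.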

[16] = NCI Yeast Anticancer Drug Screen. Data for the sgs1 mgt1 strain (AID 161);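 further: 0% = growth of cultures given vehicle only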; settings: S. cerevisiae sgs1 mgt1 strain, hits give high values
Outline: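 Compounds are added to genetically altered yeast, and growth is compared with cultures given vehicle alone to give percent inhibition.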

[17] = at 5.0 µM (retest, dose inferred, filed as 0.5)
[18] = at 50.0 µM (retest, dose inferred, filed as 5.0)

Measured: growth inhibition

O=C1c2ccc3ccccc3c2CCC1N1CCCCC1 (stereo not drawn)
active: [1]; [18] 99% | [1]; at 50.0 µM 98.8% | [1]; at 100.0 µM 95% | [2]; at 33.0 µM 97% | [2]; at 100.0 µM 98% | [3]; at 100.0 µM 98% | [4]; [18] 97% | [4]; at 50.0 µM 78.3% | [5]; at 33.0 µM 76% | [5]; [18] 99% | [5]; at 50.0 µM 99.3% | [5]; at 100.0 µM 97% | [6]; at 33.0 µM 79% | [6]; at 100.0 µM 97% | [7]; at 33.0 µM 81% | [7]; at 100.0 µM 98% | [8]; at 33.0 µM 92% | [8]; at 100.0 µM 98% | [9]; [18] 99% | [9]; at 50.0 µM 97% | [10]; at 100.0 µM 97%
inactive: [1]; [17] 10% | [1]; at 11.0 µM 17% | [1]; at 33.0 µM 62% | [2]; at 1.2 µM 14% | [2]; at 3.7 µM 33% | [2]; at 11.0 µM 50% | [3]; at 1.2 µM 5% | [3]; at 3.7 µM 5% | [3]; at 11.0 µM 22% | [3]; at 33.0 µM 61% | [4]; [17] 7% | [5]; at 1.2 µM -7% | [5]; at 3.7 µM -6% | [5]; [17] 10% | [5]; at 11.0 µM 8% | [6]; at 1.2 µM 5% | [6]; at 3.7 µM 14% | [6]; at 11.0 µM 33% | [7]; at 1.2 µM -1% | [7]; at 3.7 µM 7% | [7]; at 11.0 µM 22% | [8]; at 1.2 µM 4% | [8]; at 3.7 µM 12% | [8]; at 11.0 µM 41% | [9]; [17] 31% | [10]; at 1.2 µM 6% | [10]; at 3.7 µM 13% | [10]; at 11.0 µM 26% | [10]; at 33.0 µM 65%

COC1C(O)C(C)OC(OC2C(Oc3cccc4c(O)c5c(=O)oc6ccc(C)c7c(=O)oc(c34)c5c67)OC(C)C(O)C2O)C1O (stereo not drawn)
inactive: [11]; at 1.2 µM 41% | [11]; at 3.7 µM 67% | [12]; at 1.2 µM 6% | [12]; at 3.7 µM 2% | [12]; at 11.0 µM 8% | [12]; at 33.0 µM 17% | [12]; at 100.0 µM 12% | [13]; at 1.2 µM 7% | [13]; at 3.7 µM 22% | [13]; at 11.0 µM 31% | [13]; at 33.0 µM 39% | [13]; at 100.0 µM 35% | [14]; at 1.2 µM -4% | [14]; at 3.7 µM 7% | [14]; at 11.0 µM -4% | [14]; at 33.0 µM 25% | [14]; at 100.0 µM 18% | [15]; at 1.2 µM 57% | [15]; [17] 29% | [15]; [18] 68% | [1]; at 1.2 µM 1% | [1]; at 3.7 µM 4% | [1]; [17] 25% | [1]; at 11.0 µM 9% | [1]; at 33.0 µM 18% | [1]; [18] 15% | [1]; at 50.0 µM 33.8% | [1]; at 100.0 µM 34% | [16]; [17] 28% | [16]; [18] -2% | [16]; at 50.0 µM 3.65% | [3]; at 1.2 µM 1% | [3]; at 3.7 µM 1% | [3]; at 11.0 µM 9% | [3]; at 33.0 µM 2% | [3]; at 100.0 µM 17% | [4]; [17] 19% | [4]; [18] 5% | [4]; at 50.0 µM -3.1% | [5]; at 1.2 µM -5% | [5]; at 3.7 µM -3% | [5]; [17] 23% | [5]; at 11.0 µM -1% | [5]; at 33.0 µM -2% | [5]; [18] -5% | [5]; at 50.0 µM 57.7% | [5]; at 100.0 µM 14% | [7]; at 1.2 µM 0% | [7]; at 3.7 µM 6% | [7]; at 11.0 µM 9% | [7]; at 33.0 µM 17% | [7]; at 100.0 µM 30% | [8]; at 1.2 µM 1% | [8]; at 3.7 µM 4% | [8]; at 11.0 µM 15% | [8]; at 33.0 µM 20% | [8]; at 100.0 µM 22% | [10]; at 1.2 µM 6% | [10]; at 3.7 µM 3% | [10]; at 11.0 µM 17% | [10]; at 33.0 µM 21% | [10]; at 100.0 µM 16%
active: [11]; at 11.0 µM 85% | [11]; at 33.0 µM 87% | [11]; at 100.0 µM 89% | [15]; at 3.7 µM 78% | [15]; at 11.0 µM 83% | [15]; at 33.0 µM 84% | [15]; at 50.0 µM 88% | [15]; at 100.0 µM 84%

O=C1c2ccccc2C(=O)C(Cl)C1Cl (stereo not drawn)
active: [12]; at 11.0 µM 72% | [12]; at 33.0 µM 99% | [12]; at 100.0 µM 99% | [13]; at 11.0 µM 98% | [13]; at 33.0 µM 99% | [13]; at 100.0 µM 98% | [14]; at 11.0 µM 99% | [14]; at 33.0 µM 99% | [14]; at 100.0 µM 99% | [15]; at 11.0 µM 98% | [15]; at 33.0 µM 99% | [15]; [18] 99% | [15]; at 50.0 µM 99.2% | [15]; at 100.0 µM 99% | [1]; at 11.0 µM 90% | [1]; at 33.0 µM 99% | [1]; [18] 99% | [1]; at 50.0 µM 99.4% | [1]; at 100.0 µM 99% | [16]; [18] 99% | [16]; at 50.0 µM 99.5% | [3]; at 11.0 µM 71% | [3]; at 33.0 µM 99% | [3]; at 100.0 µM 98% | [4]; [18] 99% | [4]; at 50.0 µM 99.1% | [5]; [17] 88% | [5]; at 11.0 µM 98% | [5]; at 33.0 µM 99% | [5]; [18] 99% | [5]; at 50.0 µM 99.3% | [5]; at 100.0 µM 99% | [8]; at 11.0 µM 89% | [8]; at 33.0 µM 99% | [8]; at 100.0 µM 99% | [9]; [18] 99% | [9]; at 50.0 µM 99.3%
inactive: [12]; at 1.2 µM 7% | [12]; at 3.7 µM 18% | [13]; at 1.2 µM 7% | [13]; at 3.7 µM 36% | [14]; at 1.2 µM 7% | [14]; at 3.7 µM 13% | [15]; at 1.2 µM 5% | [15]; at 3.7 µM 36% | [15]; [17] 29% | [1]; at 1.2 µM 9% | [1]; at 3.7 µM 22% | [1]; [17] 34% | [16]; [17] 33% | [3]; at 1.2 µM 4% | [3]; at 3.7 µM 10% | [4]; [17] 10% | [5]; at 1.2 µM 13% | [5]; at 3.7 µM 35% | [8]; at 1.2 µM 4% | [8]; at 3.7 µM 15% | [9]; [17] 21%
